APP 5UTR inh: inhibitors of APP translation via 5'UTR reporter, primary screen, APP 5'UTR luciferase, SH-SY5Y cells | SH-SY5Y APP 5'UTR-luciferase reporter, luminescence | inhibition, % at 2 µM | 190,000 tested, 0.82% active;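 active = inhibition above a set limit, derived from the sample mean plus 3 SD, cut at about 45% in these data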
BaF3 tox: parental Ba/F3 cell viability inhibition, counter-screen for JAK2V617F inhibitor project, murine pro-B, CellTiter-Glo luminescence | CellTiter-Glo ATP luminescence | inhibition, % at 5.6 µM | 220,000 tested, 1.1% active | AID 1486, 2009;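 active = inhibition above a per-campaign cutoff, the mean inhibition of all tested compounds plus 3 SD, cut at about 27% in these data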
Ba/F3 V617F tox: reduced viability of JAK2V617F-dependent Ba/F3 cells, primary screen, JAK2V617F inhibitor project, cell-based, Ba/F3 EpoR-JAK2V617F, luminescence | ATP luminescence | AID 1446, 2008 | inhibition, % at 5.6 µM | 220,000 tested, 1.1% active;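 active = inhibition above the campaign mean plus 3 SD over all tested compounds, cut at about 24% in these data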;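 note: cytokine-independent growth of Ba/F3 cells driven by EpoR plus mutant JAK2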
KLF5 inhibitor: KLF5 expression inhibitors, primary screen, DLD-1 cells, luminescence | DLD-1 KLF5 promoter-luciferase reporter | inhibition, % at 5 µM | 290,000 tested, 0.23% active | AID 1700, 2009;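 active = inhibition above a per-plate limit of that plate's mean compound inhibition plus 3 SD, cut at about 60% in these data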;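 note: higher means less KLF5 promoter-driven luciferase light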
IEC-6 tox-1: cytotoxicity in IEC-6 intestinal epithelial cells, primary screen, cytotoxicity control for KLF5 inhibitor project, cell-based, luminescence | IEC-6 cytotoxicity, luminescence viability | inhibition, % at 5 µM | 290,000 tested, 0.78% active
KLF5 inh confirm: KLF5 expression inhibitors, confirmation, DLD-1 cells, luminescence; AID 1834, 2009; DLD-1 KLF5 promoter firefly luciferase reporter; shares compounds with KLF5 inhibitor; inhibition, % at 4 µM; 610 tested, 79% active;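 active = inhibition above a set limit taken from the earlier primary screen, cut at about 63% in these data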
IEC-6 tox-2: cytotoxicity in rat IEC-6 cells, cytotoxicity control for KLF5 inhibitor project, cell-based, luminescence, triplicate. inhibition, % at 4 µM. IEC-6 rat intestinal cells, viability luminescence. shares compounds with KLF5 inhibitor. 610 tested, 56% active. AID 1905, 2009; in the data active = inhibition above about 23%;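 note: cells exposed to compounds for 48 hours before viability read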
IEC-6 tox confirm: cytotoxic compounds in IEC-6 epithelial cells, confirmation, cytotoxicity control, cell-based, luminescence. 1,900 tested, 63% active. shares compounds with IEC-6 tox-1. IEC-6 rat intestinal epithelial viability. AID 1907, 2009. inhibition, % at 5 µM
Hits are given with their value; - = inactive; . = no result given. Rows were chosen to be rich in hits. Some 1.9% of all compounds tested hit in one or more screens of this group. Cut-off read from the data, not from the text of the source, unless noted: active = inhibition above about 22%; inactive = the rest.

SMILES | APP 5UTR inh | BaF3 tox | Ba/F3 V617F tox | KLF5 inhibitor | IEC-6 tox-1 | KLF5 inh confirm | IEC-6 tox-2 | IEC-6 tox confirm
Cc1ccc(NC(=S)N(CCCN2CCOCC2)Cc2ccco2)cc1Cl | - | - | - | - | - | . | . | .
O=C(CN1C(=O)c2ccccc2S1(=O)=O)c1ccc(Cl)cc1Cl | . | . | . | 83.7 | - | 83.3 | - | .
Cc1ccc2[nH]c(-c3cccc(F)c3)cc(=O)c2c1 | 93 | 83 | 83 | 62 | 91 | 73 | 59 | 57
O=C(c1ccco1)N1CCN(C(=O)N2c3ccccc3Sc3ccccc32)CC1 | 93 | 82 | 85 | 80 | 91 | 85 | 55 | 60
O=C(CNC(=O)C1CCCCC1)NCc1ccco1 | . | . | . | - | - | . | . | .
N#Cc1ccc(-c2cn(-c3ccccc3)c3[n+]2CCCS3)cc1 | - | - | - | - | - | . | . | .
O=C(CNC(=O)c1ccco1)N=Nc1c(O)n(CCc2ccccc2)c2ccccc12 | . | 68 | 74 | 71 | 85 | 83 | 72 | 67
COc1ccc(-c2cc(=O)c(C(=O)c3ccc(C)cc3)n[nH]2)cc1 | - | - | - | - | - | . | . | .
Cc1ccc(NC(=O)CCCc2nc3ccccc3s2)c(O)c1 | - | - | - | - | - | . | . | .
COc1ccc(OC)c(Nc2cc(C)nc3nc(C)nn23)c1 | - | - | - | 91.7 | - | 81.2 | - | .
Cc1ccc(NC(=O)c2c(C(F)(F)F)nn(C)c2SCc2ccc(Cl)cc2)cc1C | . | - | - | - | - | . | . | .
C/C(=N\NC(=O)c1nnn(-c2nonc2N)c1-c1ccccc1)c1ccccc1O | . | . | . | 62 | 96 | 85 | 63 | 75
CN(C)c1ccc(C(=O)c2ccc(N(C)C)c3ccccc23)cc1 | 95 | 94 | 94 | 80 | 97 | 92 | 85 | 84
Cc1ccc(/C=C2\SC(=S)N(CCCC(=O)NC3CCCC3)C2=O)cc1 | . | . | . | 65 | - | - | - | .
O=C(c1cc(-c2ccccc2Cl)on1)N1CCCC1 | . | . | . | 74.3 | - | 65.3 | - | .
Cc1cccc(/C=N/NC(=O)c2ccc3c(c2)OCCO3)c1O | . | . | . | 70 | 99 | - | - | -
CC(=O)N(c1nnc(-c2ccc(C)cc2)s1)C1CCCC1 | . | . | . | - | - | . | . | .
O=C1NC(=O)/C(=C/c2cccc([N+](=O)[O-])c2)N1 | . | - | - | - | - | . | . | .
O=c1c2ccccc2cnn1-c1nc2ccccc2[nH]1 | 69 | 65 | 65 | 105 | 54 | 100 | 52 | 60
COc1ccc(C2=NOC(C(=O)NCc3ccc(F)cc3)C2)cc1OC (stereo unspecified) | 96 | 82 | 79 | 85 | 88 | 79 | 63 | 58
Cc1ccc2[nH]c(C(=O)N/N=C/c3ccccc3O)c(C)c2c1 | . | . | . | 71 | 98 | 69 | - | 54
Cc1ccc(NC(=O)CN(CCc2ccccc2)S(C)(=O)=O)cc1 | . | . | . | - | - | . | . | .
O=c1cc(-c2cccc(F)c2)[nH]c2ccccc12 | 94 | 78 | 78 | 75 | 86 | 85 | 60 | 57
COc1ccc(CC(=O)NCc2ccc(-n3cccc3)cc2)cc1OC | . | . | . | 71 | 76 | 72 | 60 | 58
Brc1ccc(C2=Nn3c(nnc3-c3n[nH]c4c3CCC4)SC2)cc1 | 94 | 81 | 75 | 67 | 77 | 67 | 63 | 59
CCOC(=O)Cn1c(=O)cnc2ccccc21 | - | - | - | - | - | . | . | .
COc1cc(/C=C2\CC/C(=C\c3cc(OC)c(OC)c(OC)c3)C2=O)cc(OC)c1OC | - | - | - | - | - | . | . | .
O=C(CN1C(=O)c2ccccc2S1(=O)=O)c1ccc2c(c1)OCCO2 | . | - | - | 90.8 | - | 96.9 | - | .
Cc1cccc(N2CCN(C(=O)c3c(-c4ccccc4Cl)noc3C)CC2)c1C | . | . | . | 77 | 73 | 76 | 56 | 55

Compound activity from PubChem.
